These results are taken from PubChem BioAssay (NCI).

Common to all, as to experiment: NCI-60 one-dose screen, 48 h (100 = growth as untreated, 0 = no growth, -100 = all killed)
Holding throughout (details): 10 µM unless noted

The test system of assay [1] is NCI-H226 lung.
For assay [2], the system named is NCI-H322M lung.
For assay [3], the system named is HOP-62 NSCLC.
The subject of assay [4] is NCI-H460 lung.
Assay [5] concerns NCI-H522 lung.
The test system of assay [6] is A549/ATCC NSCLC.
The subject of assay [7] is 786-0 renal.
Assay [8] relates to COLO 205 colon.
The test system of assay [9] is DU-145 prostate.
Assay [10] relates to K-562 leukemia.
Assay [11] relates to MALME-3M melanoma.
Assay [12] deals with MDA-MB-231 breast.
Assay [13] deals with RXF 393 renal.
In assay [14] the test system is SF-268 CNS.
Assay [15] relates to SF-295 CNS.
Assay [16] deals with SF-539 CNS.
The subject of assay [17] is UACC-257 melanoma.
The subject of assay [18] is M14 melanoma.
In assay [19] the test system is HCT-15 colon.

The panel holds about 83,000 compounds, 20% with a hit somewhere; the sample as a whole holds those more often.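 In brief: 96-well plates, 48 h treatment, single concentration, percent growth endpoint.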 Unmarked numbers belong to inactive results. Calls of active or inactive are those of the source. How the source made its calls: active means growth percent below 10; inactive means the rest.

Take `COc1ccc(-c2cncn2-c2ccc(-c3nc4cc(OC)c(OC)c(OC)c4s3)cc2)cc1N`: the growth in [1] is 64.5%; in assay [2], 84.1%; in assay [3] it was 101%; in [4] it was 51.4%; in assay [5] it was 46%; in assay [6], 47.9%. Also, the growth in [7] is 55.2%; in [8], 46.2%; in assay [9], 92.6%; in assay [10], 41%; in [11] it was 57.9%; in [12], 76.4%. The growth in assay [13] is 75.8%; in [14] it was 93.1%; in assay [15], 50%; in [16], 87.8%; in [17] it was 71.6%; in assay [18], 46.5%. Moreover, the growth in assay [19] is 42.1%.

Regarding `O=C1c2nsnc2C(=O)c2c(F)c(F)c(F)c(F)c21`, the growth in assay [1] is -38.2% (active); in assay [2], 26.9%; in assay [3] it was -86% (active); in assay [4] it was -51.8% (active); in assay [5] it was -67.2% (active); in [6], -27.9% (active). Also, the growth was -97.1% (active) in assay [7]; -45.9% (active) in assay [11]; -68.2% (active) in assay [12]; -96.4% (active) in assay [13]; -15.6% (active) in [14]; -37% (active) in assay [15]. Moreover, the growth in assay [16] is -74.1% (active); in assay [17], -97.3% (active); in assay [18] it was -90.8% (active).

Take `CCOC(=O)C1C(=O)OC2CCCCC21` (centres undefined): the growth in [1] was 113%; in assay [2], 113%; in assay [3], 127%; in assay [4] it was 110%; in assay [5], 108%; in [6], 102%. In addition, the growth is 100% in assay [7]; 120% in [8]; 102% in [10]; 120% in assay [11]; 101% in [12]; 119% in [13]. Also, the growth was 111% in assay [14]; 114% in assay [15]; 105% in assay [16]; 102% in assay [17]; 98.3% in assay [18]; 101% in [19].

`O=C1/C(=C/c2ccc([N+](=O)[O-])s2)Oc2ccc(Br)cc21`: the growth in [1] is -57% (active); in assay [2], -29.7% (active); in assay [3], -49.8% (active); in assay [4], -51.9% (active); in assay [5], -77.7% (active); in assay [6] it was -39.6% (active). Further, the growth in assay [7] was -13.4% (active); in [8], -80% (active); in [9] it was -72.1% (active); in assay [10], -5.87% (active); in [11], -59.7% (active); in assay [12], -64% (active). In addition, the growth is -59.9% (active) in assay [13]; -52.1% (active) in assay [14]; -31.3% (active) in assay [15]; -73.7% (active) in [16]; -39.2% (active) in assay [17]; -54.1% (active) in [18]. In addition, the growth in assay [19] is -3.34% (active).

In the case of `Cc1ccc([N+](=O)[O-])cc1NC(=O)Nc1cccc(F)c1`, the growth in assay [1] was 69.6%; in assay [2], 98.3%; in assay [3], 99.4%; in [4], 47.2%; in assay [5] it was 31.4%; in assay [6] it was 57.9%. The growth in [7] is 71.6%; in [8] it was 138%; in assay [9], 84.6%; in [10], 31.4%; in [11], 99.6%; in assay [12], 93.4%. The growth was 126% in assay [13]; 100% in assay [14]; 50.3% in assay [15]; 85.1% in [16]; 82% in assay [17]; 67.7% in assay [18]. For the same molecule, the growth in assay [19] was 68.4%.

Turning to `CCCC[N+](CCCC)=c1ccc2nc3c(C)cc(N(CC)CC)cc3sc-2c1`, the growth in [1] was 18.4%; in [2] it was 27.6%; in assay [3] it was -23.4% (active); in assay [4] it was 2.83% (active); in assay [5] it was -17.1% (active); in [6], 16.7%. The growth in [8] was -41.1% (active); in assay [9], 13.7%; in assay [10] it was -49.1% (active); in assay [11], -78.6% (active); in assay [12], -29.4% (active); in assay [13], -25.8% (active). For the same molecule, the growth was 10.4% in [14]; -24.4% (active) in assay [15]; -62.5% (active) in [16]; -41% (active) in [17]; 7.11% (active) in assay [18]; -33.5% (active) in [19].

With `Cc1ccccc1-c1cc(Cc2ccccc2O)c(=O)[nH]n1`, the growth is 85.8% in assay [1]; 115% in [2]; 108% in assay [3]; 115% in assay [4]; 93.3% in assay [5]; 107% in assay [6]. Besides, the growth in assay [7] is 98.9%; in assay [9], 125%; in assay [10], 91.7%; in [11] it was 151%; in assay [12], 90.7%; in assay [13] it was 140%. The growth in assay [14] is 85.1%; in [15], 113%; in [16], 107%; in assay [17], 122%; in assay [18], 120%; in [19], 107%.

On to `Cc1cc(O)c2c(c1)C[C@H]1[C@@H]3CC[C@H]4CC(=O)CC[C@]4(C)[C@H]3CC(=O)[C@]21C`, for which the growth is 94.6% in [1]; 104% in assay [2]; 123% in assay [3]; 99.2% in [4]; 73.9% in assay [5]; 77% in [6]. In addition, the growth is 87.8% in [7]; 104% in assay [8]; 85.2% in assay [9]; 53.3% in [10]; 92.8% in assay [11]; 86% in assay [12]. For the same molecule, the growth in assay [13] was 94.1%; in [14], 87.6%; in assay [16] it was 73.3%; in [17], 100%; in assay [18], 80.9%; in assay [19] it was 45.3%.
